Consider 35 targets from the supplement of paper PMC11006884.

Targets with a hit are over-represented here; the source holds about 6,500 in all. About 2% of all pairs of compound and target were hits. Values without a mark were called inactive.

UniProt Q13418, sequence (Q13418 whole entry, looked up): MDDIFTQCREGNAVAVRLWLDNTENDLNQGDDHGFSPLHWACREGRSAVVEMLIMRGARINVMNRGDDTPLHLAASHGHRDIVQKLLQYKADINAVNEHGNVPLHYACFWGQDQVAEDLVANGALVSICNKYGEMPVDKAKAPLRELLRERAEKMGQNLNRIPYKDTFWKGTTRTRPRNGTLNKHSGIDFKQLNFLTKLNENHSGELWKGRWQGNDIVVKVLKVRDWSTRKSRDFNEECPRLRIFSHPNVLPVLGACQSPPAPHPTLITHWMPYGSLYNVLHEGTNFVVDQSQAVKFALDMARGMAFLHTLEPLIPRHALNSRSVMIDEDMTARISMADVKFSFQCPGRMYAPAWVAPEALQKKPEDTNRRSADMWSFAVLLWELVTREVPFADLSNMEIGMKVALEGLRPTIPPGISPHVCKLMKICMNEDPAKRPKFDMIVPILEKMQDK
UniProt Q13813, sequence (Q13813 whole entry, looked up): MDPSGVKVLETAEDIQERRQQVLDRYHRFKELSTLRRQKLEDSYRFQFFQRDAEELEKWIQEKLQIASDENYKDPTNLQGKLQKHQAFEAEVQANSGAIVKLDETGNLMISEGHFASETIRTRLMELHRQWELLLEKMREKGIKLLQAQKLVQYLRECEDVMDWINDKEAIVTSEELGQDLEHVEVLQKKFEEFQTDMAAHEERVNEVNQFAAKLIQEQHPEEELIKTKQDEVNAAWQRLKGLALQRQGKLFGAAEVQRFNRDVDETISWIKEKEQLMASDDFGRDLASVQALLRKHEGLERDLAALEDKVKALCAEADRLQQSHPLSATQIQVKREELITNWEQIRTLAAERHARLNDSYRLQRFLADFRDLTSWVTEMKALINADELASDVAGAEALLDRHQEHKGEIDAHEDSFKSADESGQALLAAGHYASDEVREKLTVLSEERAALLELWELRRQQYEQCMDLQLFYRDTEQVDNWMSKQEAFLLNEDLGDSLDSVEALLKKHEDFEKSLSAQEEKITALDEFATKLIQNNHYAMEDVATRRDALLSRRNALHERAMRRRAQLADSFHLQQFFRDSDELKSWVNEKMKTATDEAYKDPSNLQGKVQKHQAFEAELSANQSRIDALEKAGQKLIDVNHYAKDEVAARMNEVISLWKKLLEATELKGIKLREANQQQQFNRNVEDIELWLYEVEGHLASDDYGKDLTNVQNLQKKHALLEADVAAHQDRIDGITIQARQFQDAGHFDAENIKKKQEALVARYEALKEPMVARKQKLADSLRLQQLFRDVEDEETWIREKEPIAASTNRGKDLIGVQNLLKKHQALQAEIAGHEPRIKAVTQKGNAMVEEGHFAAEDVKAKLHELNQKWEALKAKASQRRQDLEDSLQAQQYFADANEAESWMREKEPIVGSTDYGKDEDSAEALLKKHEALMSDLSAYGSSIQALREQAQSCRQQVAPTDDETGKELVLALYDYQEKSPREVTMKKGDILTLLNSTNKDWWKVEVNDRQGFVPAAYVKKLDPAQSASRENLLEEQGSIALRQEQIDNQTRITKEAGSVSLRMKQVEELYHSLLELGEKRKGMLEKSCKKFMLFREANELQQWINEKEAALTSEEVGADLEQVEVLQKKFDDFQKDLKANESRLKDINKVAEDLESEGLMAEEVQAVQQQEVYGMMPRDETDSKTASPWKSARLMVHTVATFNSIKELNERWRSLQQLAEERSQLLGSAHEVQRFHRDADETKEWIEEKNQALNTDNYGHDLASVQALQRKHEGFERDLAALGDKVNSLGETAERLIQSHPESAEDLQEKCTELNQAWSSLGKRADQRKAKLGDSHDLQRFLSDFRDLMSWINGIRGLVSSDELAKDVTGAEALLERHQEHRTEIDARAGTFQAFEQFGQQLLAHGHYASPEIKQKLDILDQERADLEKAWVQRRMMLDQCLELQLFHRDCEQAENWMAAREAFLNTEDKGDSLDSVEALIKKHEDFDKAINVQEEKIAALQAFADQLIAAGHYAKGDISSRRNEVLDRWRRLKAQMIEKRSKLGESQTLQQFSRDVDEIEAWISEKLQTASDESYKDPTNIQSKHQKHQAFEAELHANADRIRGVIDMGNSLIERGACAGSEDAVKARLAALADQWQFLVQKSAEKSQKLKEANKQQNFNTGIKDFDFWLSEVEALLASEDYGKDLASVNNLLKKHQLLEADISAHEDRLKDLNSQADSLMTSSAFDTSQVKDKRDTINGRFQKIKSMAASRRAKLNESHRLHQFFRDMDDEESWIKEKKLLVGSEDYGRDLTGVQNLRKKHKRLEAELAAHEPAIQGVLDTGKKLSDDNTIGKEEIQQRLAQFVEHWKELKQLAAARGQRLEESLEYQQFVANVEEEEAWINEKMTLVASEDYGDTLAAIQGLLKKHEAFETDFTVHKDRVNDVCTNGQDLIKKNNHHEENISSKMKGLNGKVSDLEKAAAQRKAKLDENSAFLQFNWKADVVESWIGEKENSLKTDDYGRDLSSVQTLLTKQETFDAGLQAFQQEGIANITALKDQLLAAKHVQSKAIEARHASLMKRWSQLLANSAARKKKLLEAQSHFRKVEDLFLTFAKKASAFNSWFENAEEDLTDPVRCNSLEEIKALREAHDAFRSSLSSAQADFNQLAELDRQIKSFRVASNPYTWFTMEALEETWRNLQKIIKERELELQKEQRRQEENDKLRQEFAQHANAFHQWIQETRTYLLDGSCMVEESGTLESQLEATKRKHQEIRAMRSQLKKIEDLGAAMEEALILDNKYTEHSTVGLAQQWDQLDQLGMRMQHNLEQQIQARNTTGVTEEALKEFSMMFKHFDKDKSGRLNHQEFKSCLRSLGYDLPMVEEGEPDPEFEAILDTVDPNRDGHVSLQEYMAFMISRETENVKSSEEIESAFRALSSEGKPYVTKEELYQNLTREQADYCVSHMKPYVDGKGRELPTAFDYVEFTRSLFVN
UniProt Q01518, sequence (Q01518 whole entry): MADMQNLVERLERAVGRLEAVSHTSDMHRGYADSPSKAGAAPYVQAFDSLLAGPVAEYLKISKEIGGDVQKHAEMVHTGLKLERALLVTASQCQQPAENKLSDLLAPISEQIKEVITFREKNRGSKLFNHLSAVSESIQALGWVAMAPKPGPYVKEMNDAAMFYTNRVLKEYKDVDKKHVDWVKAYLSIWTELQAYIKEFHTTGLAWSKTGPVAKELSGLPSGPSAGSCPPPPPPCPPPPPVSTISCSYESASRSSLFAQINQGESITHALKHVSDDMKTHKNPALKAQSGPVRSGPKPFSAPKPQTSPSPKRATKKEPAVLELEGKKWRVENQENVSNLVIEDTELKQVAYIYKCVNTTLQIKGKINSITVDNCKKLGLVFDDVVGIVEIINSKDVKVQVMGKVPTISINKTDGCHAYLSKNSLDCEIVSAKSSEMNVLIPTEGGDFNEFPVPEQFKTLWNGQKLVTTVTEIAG
UniProt P56277, sequence (P56277 whole entry): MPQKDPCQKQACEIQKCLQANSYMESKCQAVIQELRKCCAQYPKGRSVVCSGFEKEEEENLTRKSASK
UniProt Q13501, sequence (Q13501 whole entry, looked up): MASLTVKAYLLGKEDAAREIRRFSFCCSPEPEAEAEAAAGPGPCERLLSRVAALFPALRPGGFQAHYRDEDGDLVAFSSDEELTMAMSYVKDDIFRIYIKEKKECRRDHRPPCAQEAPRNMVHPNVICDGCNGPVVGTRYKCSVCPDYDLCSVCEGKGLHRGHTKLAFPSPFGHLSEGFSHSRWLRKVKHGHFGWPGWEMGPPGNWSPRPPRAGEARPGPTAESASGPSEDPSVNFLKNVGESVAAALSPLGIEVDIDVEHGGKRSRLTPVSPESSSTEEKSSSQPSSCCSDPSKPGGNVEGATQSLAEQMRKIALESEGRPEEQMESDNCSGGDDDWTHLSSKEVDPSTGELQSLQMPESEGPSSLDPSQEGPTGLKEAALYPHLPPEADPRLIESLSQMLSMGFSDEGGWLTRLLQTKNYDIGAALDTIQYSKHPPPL
UniProt Q15334, sequence (Q15334 whole entry, looked up): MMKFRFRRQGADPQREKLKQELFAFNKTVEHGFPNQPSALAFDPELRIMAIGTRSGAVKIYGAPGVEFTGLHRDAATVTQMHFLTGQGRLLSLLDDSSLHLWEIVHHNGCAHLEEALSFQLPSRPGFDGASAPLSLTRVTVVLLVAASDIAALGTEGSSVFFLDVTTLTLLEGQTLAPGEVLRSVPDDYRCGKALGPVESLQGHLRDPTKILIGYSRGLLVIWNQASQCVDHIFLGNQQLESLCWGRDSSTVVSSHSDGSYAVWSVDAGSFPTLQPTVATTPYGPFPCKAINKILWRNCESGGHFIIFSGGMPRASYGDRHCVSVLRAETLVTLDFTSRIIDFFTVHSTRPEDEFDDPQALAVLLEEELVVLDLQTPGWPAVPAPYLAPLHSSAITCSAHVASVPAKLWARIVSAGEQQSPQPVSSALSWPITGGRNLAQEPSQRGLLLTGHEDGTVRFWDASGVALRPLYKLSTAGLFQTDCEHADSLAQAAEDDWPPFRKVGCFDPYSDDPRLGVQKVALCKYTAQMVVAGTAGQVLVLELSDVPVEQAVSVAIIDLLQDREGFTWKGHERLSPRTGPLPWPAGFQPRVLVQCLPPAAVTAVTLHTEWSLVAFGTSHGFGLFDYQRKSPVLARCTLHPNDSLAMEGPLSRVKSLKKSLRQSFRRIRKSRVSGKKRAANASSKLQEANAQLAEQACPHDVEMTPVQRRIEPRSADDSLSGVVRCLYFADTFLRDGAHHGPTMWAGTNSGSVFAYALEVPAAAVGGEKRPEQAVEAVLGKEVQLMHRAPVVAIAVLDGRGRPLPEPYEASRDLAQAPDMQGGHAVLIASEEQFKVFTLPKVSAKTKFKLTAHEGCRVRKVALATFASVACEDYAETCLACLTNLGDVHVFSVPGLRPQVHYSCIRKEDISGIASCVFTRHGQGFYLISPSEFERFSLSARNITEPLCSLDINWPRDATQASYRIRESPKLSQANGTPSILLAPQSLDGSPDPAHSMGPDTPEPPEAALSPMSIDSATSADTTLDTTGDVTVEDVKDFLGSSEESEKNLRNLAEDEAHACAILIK

Compound in the experiment: COC(=O)C#Cc1ccccc1 [methyl 3-phenylpropiolate]
Nature of the experiment: log2 ratio of iodoacetamide-alkyne labeling of the cysteine site, DMSO over compound (competition); higher = stronger covalent engagement of the cysteine by the compound, active = 1 or more. Particulars: 500 µM; treatment time 1 h; system: HEK293T cell lysate. The essentials: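 The log2 competition ratio per cysteine is defined as mean reporter intensity in control channels over mean reporter intensity in compound channels. Lysate from HEK293T cells (2 mg/mL) received electrophile (500 µM) or vehicle for 1 h at ambient temperature, followed by iodoacetamide alkyne for 1 h. Samples were clicked to sCIP-TMT reagents, pooled, trypsin-digested overnight at 37 °C, streptavidin-enriched, acid-eluted and run on Orbitrap Eclipse LC-MS/MS with FAIMS, with quantification in FragPipe. Three replicates with duplicate channels were used, and any cysteine quantified in only one replicate was excluded.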
For the target FHL1 C71 (UniProt Q13642), the “log2 ratio of iodoacetamide-alkyne labeling” value (from here on “log2 ratio”) is 0.0627.

Regarding TCOF1 C1298 (UniProt Q13428), the “log2 ratio” value is 0.666.

As for SPCS2 C26 (UniProt Q15005), the “log2 ratio” value was 1.62 (active).

Take RRP12 C261 (UniProt Q5JTH9): the “log2 ratio” value was 0.53.

For the target BLM C704 (UniProt P54132), the “log2 ratio” value is 0.6.

For the target RRP1B C583 (UniProt Q14684), the “log2 ratio” value is 0.481.

Turning to R3HDM1 C304 (UniProt Q15032), the “log2 ratio” value is 0.1.

Consider UniProt P55769_C30, for which the “log2 ratio” value was -0.0266.

Regarding LLGL1 C1059 (UniProt Q15334), the “log2 ratio” value was 0.241.

As for RPS27A C144 (UniProt P62979), the “log2 ratio” value is -0.175.

For the target ACTR3 C12 (UniProt P61158), the “log2 ratio” value is 0.212.

Turning to SPTAN1 C1930 (UniProt Q13813), the “log2 ratio” value is 0.167.

As to MARS C38 (UniProt P56192), the “log2 ratio” value was 0.14.

On to HNRNPU C450 (UniProt Q00839), for which the “log2 ratio” value is 0.018.

In the case of ILK C422 (UniProt Q13418), the “log2 ratio” value is 0.358.

For the target CMC4 C12 (UniProt P56277), the “log2 ratio” value is 1.14 (active).

With MIA3 C1513 (UniProt Q5JRA6), the “log2 ratio” value is 0.31.

With LGALS3BP C496 (UniProt Q08380), the “log2 ratio” value was 1.72 (active).

In the case of UniProt P55072_C209, the “log2 ratio” value is 0.132.

In the case of PPP5C C452 (UniProt P53041), the “log2 ratio” value was 0.0827.

With CAP1 C93 (UniProt Q01518), the “log2 ratio” value was 0.152.

For the target SQSTM1 C113 (UniProt Q13501), the “log2 ratio” value was 1.2 (active).

Turning to UniProt Q5H9R7_C467, the “log2 ratio” value is 0.103.

With AKAP13 C683 (UniProt Q12802), the “log2 ratio” value was 0.255.

Turning to UniProt Q02930_C80, the “log2 ratio” value is 1.09 (active).

In the case of UniProt Q05655_C127, the “log2 ratio” value is 0.196.

In the case of UniProt P98164_C4047, the “log2 ratio” value is 0.464.

Take UniProt P61978_C184: the “log2 ratio” value is 0.0026.

Turning to UniProt Q5MNZ6_C6, the “log2 ratio” value is 0.235.

For PCM1 C957 (UniProt Q15154), the “log2 ratio” value is 2.43 (active).

In the case of PDS5A C581 (UniProt Q29RF7), the “log2 ratio” value is 0.744.

With MTA1 C229 (UniProt Q13330), the “log2 ratio” value was 0.124.

For BMS1 C725 (UniProt Q14692), the “log2 ratio” value is 1.27 (active).

As for EIF2B5 C335 (UniProt Q13144), the “log2 ratio” value was 0.267.

For NFKB2 C57 (UniProt Q00653), the “log2 ratio” value is 1.24 (active).
